From the supplement of paper PMC6555819 come the findings set out here.

Common to all, as to experiment: PBM binding z-score (relative to random genomic background probes); higher = stronger binding; sequences stand for … in GC…GCGATTGACAGCGTAGAATGAAGG
The subject of experiment [1] is FXR:RXRa (NR concentration 270 nM, RXRa partner concentration 90 nM). The method, boiled down:
(§1)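 For binding z-scores, the reference was random background probes on custom Agilent 4×180K protein-binding microarrays. These arrays were incubated 1 h with ligand-free nuclear receptor dimers in PBS pH 7.4, 2% milk, 0.02% Triton X-100, 1 mM DTT, 0.2 mg/mL BSA and 0.4 mg/ml salmon testes DNA. Fluorescence was scanned after antibody detection of each partner (one per run) and regression-normalized.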

Experiment [2] concerns LXRa:RXRa (NR concentration 270 nM, RXRa partner concentration 90 nM). The method, boiled down:
as §1

For experiment [3], the system named is LXRa homodimer (NR concentration 270 nM). The method, boiled down: as §1
Experiment [4] concerns LXRb:RXRa (NR concentration 270 nM, RXRa partner concentration 90 nM). The method, boiled down: as §1
Experiment [5] relates to LXRb homodimer (NR concentration 270 nM). Summed up:
as §1

Experiment [6] concerns PPARa:RXRa (NR concentration 270 nM, RXRa partner concentration 90 nM). Summed up: as §1
Experiment [7] relates to PPARg:RXRa (NR concentration 180 nM, RXRa partner concentration 90 nM). The method, boiled down:
as §1

For experiment [8], the system named is PPARg:RXRa 270nM:90nM, anti-RXR (NR concentration 270 nM, RXRa partner concentration 90 nM). Summed up:
as §1

Experiment [9] concerns PPARg:RXRa 30nM:10nM, anti-RXR (NR concentration 30 nM, RXRa partner concentration 10 nM). Summed up:
as §1

In experiment [10] the test system is PPARg:RXRa 90nM:30nM, anti-RXR (NR concentration 90 nM, RXRa partner concentration 30 nM). Summed up: as §1
The test system of experiment [11] is PPARg:RXRa DBDmut IVT, anti-RXR (DBD mutation: RXRa K156A/R161A, NR concentration 270 nM, RXRa partner concentration 90 nM). Summed up:
as §1

Experiment [12] deals with PPARg:RXRa IVT, anti-PPARg (NR concentration 270 nM, RXRa partner concentration 90 nM). The method, boiled down:
as §1

The test system of experiment [13] is PPARg DBDmut:RXRa IVT, anti-PPARg (DBD mutation: PPARg1 K132A/R137A, NR concentration 270 nM, RXRa partner concentration 90 nM). The method, boiled down: as §1
Experiment [14] has as its system PPARg DBDmut IVT, anti-PPARg (DBD mutation: PPARg1 K132A/R137A, NR concentration 270 nM). The method, boiled down: as §1
Experiment [15] concerns PPARg homodimer (NR concentration 180 nM). Summed up: as §1
Experiment [16] has as its system PXR:RXRa (NR concentration 270 nM, RXRa partner concentration 90 nM). The method, boiled down: as §1
The subject of experiment [17] is PXR homodimer (NR concentration 270 nM). The method, boiled down: as §1
The test system of experiment [18] is RARa:RXR (NR concentration 270 nM, RXRa partner concentration 90 nM). The method, boiled down: as §1
Experiment [19] relates to RARa homodimer (NR concentration 270 nM). Summed up:
as §1

Experiment [20] concerns RARb:RXRa (NR concentration 270 nM, RXRa partner concentration 90 nM). Summed up:
as §1

As for ATCGAAAGGTCGACGAGGTGAGTATACACCGTTT, the PBM binding z-score is 4.62 in experiment [1]; 3.32 in [2]; -0.0538 in experiment [3]; 2.73 in experiment [4]; 0.533 in experiment [5]; 4.52 in experiment [6]. Besides, the PBM binding z-score worked out at 2.85 in [7]; 3.18 in experiment [8]; 1.02 in [9]; 2.34 in experiment [10]; 0.442 in experiment [11]; 1.82 in [12]. Besides, the PBM binding z-score amounted to 0.853 in experiment [13]; 1.45 in experiment [14]; 1.32 in experiment [15]; 3.15 in experiment [16]; 0.642 in [17]; 4.09 in experiment [18]. The PBM binding z-score came out at 1.19 in [19] and 3.73 in [20].
On to ACTATTAGTTGACTTAGGGCAATCGATACGACGC, for which the PBM binding z-score in experiment [1] is 0.199; in experiment [2], 0.203; in experiment [3] it was 0.0491; in experiment [4], 0.176; in experiment [5] it was 0.464; in experiment [6] it was -0.0585. Besides, the PBM binding z-score in experiment [7] is 0.814; in experiment [8] it was 0.195; in experiment [9] it was 0.373; in [10], 0.365; in [11], 0.335; in experiment [12], 0.292. Moreover, the PBM binding z-score stood at 1.13 in experiment [13]; 0.914 in [14]; 0.761 in experiment [15]; 0.304 in experiment [16]; 0.241 in [17]; 0.866 in experiment [18]. Moreover, the PBM binding z-score amounted to 0.707 in experiment [19] and 0.668 in [20].
In the case of CGTCCAAGGTCATAGGAGGTCAGTGATGACAGAT, the PBM binding z-score turned out to be 7.57 in experiment [1]; 7.22 in experiment [2]; 5.1 in [3]; 5.96 in experiment [4]; 1.02 in experiment [5]; 5.77 in [6]. For the same sequence, the PBM binding z-score turned out to be 5.63 in experiment [7]; 5.82 in [8]; 2.23 in [9]; 4.02 in [10]; 3.37 in experiment [11]; 4.38 in experiment [12]. The PBM binding z-score in experiment [13] is 0.469; in experiment [14] it was 0.243; in experiment [15], 3.94; in experiment [16], 6.6; in experiment [17], 3.48; in [18] it was 5.69. Also, the PBM binding z-score in experiment [19] stood at 2.24; in experiment [20], 5.32.
In the case of CCTTCTGGGCCAAGGTCATTGATCAGTCAAAGCA, the PBM binding z-score in experiment [1] is 2.83; in experiment [2], 2.99; in experiment [3], 0.639; in experiment [4] it was 2.84; in experiment [5], -0.27; in [6], 3.75. Further, the PBM binding z-score is 3.12 in experiment [7]; 4.15 in experiment [8]; 1.37 in experiment [9]; 3.57 in experiment [10]; 3.79 in experiment [11]; 4.03 in [12]. The PBM binding z-score was -0.283 in [13]; -0.969 in experiment [14]; 1.45 in experiment [15]; 3.33 in experiment [16]; 1.12 in experiment [17]; 3.11 in [18]. The figures for the PBM binding z-score in [19] and in experiment [20] were -0.215 and 3.39, respectively.
On to GGAACGAGGGCAAAGTTGGTAGCATCTGTCGACG, for which the PBM binding z-score in experiment [1] was 1.06; in [2], 0.577; in [3], -0.241; in experiment [4], 0.306; in experiment [5], -0.429; in experiment [6], 3.14. In addition, the PBM binding z-score in experiment [7] was determined as 5; in experiment [8], 5.51; in [9] it was 4.45; in [10], 5.44; in experiment [11], 4.05; in [12] it was 3.9. The PBM binding z-score in [13] is 0.127; in [14], -0.27; in experiment [15], 0.782; in experiment [16], 0.589; in experiment [17], -0.136; in [18], 0.765. The PBM binding z-score is -0.548 in experiment [19] and 2.31 in [20].
For the sequence CAAACTAGGTCAAAGGGCAAAGTCGAGCCAACCA, the PBM binding z-score in experiment [1] is 6.12; in experiment [2], 5.04; in experiment [3] it was 1.25; in [4], 4.01; in experiment [5], 0.969; in experiment [6], 6.94. The PBM binding z-score in experiment [7] stood at 12.9; in experiment [8], 10.6; in [9] it was 11; in [10] it was 11.7; in experiment [11], 8.37; in experiment [12], 8.59. Moreover, the PBM binding z-score was 2.1 in experiment [13]; 1.17 in experiment [14]; 2.46 in experiment [15]; 4.09 in experiment [16]; 0.769 in [17]; 6.57 in [18]. Also, the PBM binding z-score in experiment [19] amounted to 0.986; in [20], 4.51.
As for GTACCAAGGTGAATAGGTCGTTGTTGAGTAGGCG, the PBM binding z-score in experiment [1] was 0.827; in [2], 0.686; in [3], -0.152; in [4], 0.303; in experiment [5], -0.821; in [6], 2.07. Also, the PBM binding z-score in experiment [7] was 1.18; in experiment [8] it was 1.21; in experiment [9], 0.0125; in experiment [10], 0.678; in [11], 1.9; in experiment [12], 2.74. The PBM binding z-score in [13] was 0.246; in experiment [14], -0.308; in experiment [15], 1.31; in [16], 0.708; in experiment [17] it was -0.604; in experiment [18] it was 1.5. The results for the PBM binding z-score in [19] and in experiment [20] were 0.154 and 1.91, respectively.
